# Measurements as given in PubChem BioAssay (NCI).
# About 79,000 compounds went through this panel and 15% of them were active in at least one assay; those are over-represented in the sample as a whole. Values without a mark were called inactive. Calls of active or inactive are those of the source. Cut-off read from the data, not from the text of the source: active = growth inhibition above about 70%; inactive = the rest.
# What was measured:
# [1] = NCI Yeast Anticancer Drug Screen. Data for the rad52 strain (AID 147);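 note: 0% = growth of vehicle-treated control cultures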; conditions: S. cerevisiae rad52 mutant growth inhibition, hits give high values
# In short: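 Growth of repair-deficient yeast cells was compared between compound-treated and vehicle-treated cultures to give percent inhibition.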
# [2] = NCI Yeast Anticancer Drug Screen. Data for the rad50EPP+ strain (AID 151);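 note: 0% = growth of vehicle-treated control cultures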; conditions: S. cerevisiae rad50 mutant strain, hits give high values
# In short: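 Measured: growth inhibition of rad50EPP+ yeast. Reference: vehicle-treated controls. Screen uses strains with defined genetic alterations in DNA damage repair or cell cycle control.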
# [3] = NCI Yeast Anticancer Drug Screen. Data for the rad50 strain (AID 155);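 note: 0% = growth of vehicle-only cultures of the same strain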; conditions: S. cerevisiae rad50 strain growth inhibition, hits give high values
# In short: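 Readout: growth inhibition relative to vehicle-treated cultures. Compound exposure was carried out in a genetically defined yeast strain deficient in DNA damage repair.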
# [4] = NCI Yeast Anticancer Drug Screen. Data for the mec2-1 strain (AID 157); conditions: S. cerevisiae mec2-1 strain, hits give high values
# In short: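 Compounds were applied to mec2-1 yeast cells. Their growth was then compared with that of vehicle-treated cultures to give growth inhibition.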
# [5] = NCI Yeast Anticancer Drug Screen. Data for the rad14 strain (AID 159);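 note: 0% = growth of vehicle-treated control cultures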; conditions: S. cerevisiae rad14 strain growth inhibition, hits give high values
# In short: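 Growth inhibition vs vehicle controls; genetically altered yeast strain (DNA damage repair defect) treated with test compounds.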
# [6] = NCI Yeast Anticancer Drug Screen. Data for the sgs1 mgt1 strain (AID 161);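 note: 0% = growth of cultures given vehicle only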; conditions: S. cerevisiae sgs1 mgt1 strain, hits give high values
# In short: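 Percent growth inhibition was derived by comparing compound-exposed mutant yeast with vehicle-exposed cultures. The strain carries alterations in DNA damage repair.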
# [7] = NCI Yeast Anticancer Drug Screen. Data for the CLN2oe strain (AID 163);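 note: 0% = growth of vehicle-only control cultures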; conditions: S. cerevisiae CLN2oe strain, hits give high values
# In short: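 Cells of an engineered yeast line with disturbed cell-cycle regulation are treated with compound. Inhibition of growth is then calculated relative to the vehicle-treated reference.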
# [8] = NCI Yeast Anticancer Drug Screen. Data for the cln2 rad14 strain (AID 165);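 note: 0% = growth equal to vehicle treated cultures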; conditions: S. cerevisiae cln2 rad14 strain, hits give high values
# In short: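 Strain: cln2 rad14 yeast, altered in cell cycle control and DNA damage repair. Read-out: growth inhibition vs vehicle.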
# [9] = NCI Yeast Anticancer Drug Screen. Data for the sgs1 strain (AID 173);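 note: 0% = growth of vehicle-only control cultures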; conditions: S. cerevisiae sgs1 mutant, hits give high values
# In short: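 Strain with an altered DNA repair or cell cycle pathway exposed to compound. Growth then measured. Value = inhibition versus vehicle control.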
# [10] = NCI Yeast Anticancer Drug Screen. Data for the mlh1 rad18 strain (AID 175); conditions: S. cerevisiae mlh1 rad18 strain growth inhibition, hits give high values
# In short: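 A repair-deficient yeast strain is exposed to test compound, and growth is scored relative to vehicle-treated controls.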
# [11] = NCI Yeast Anticancer Drug Screen. Data for the rad18 strain (AID 177); conditions: S. cerevisiae rad18 mutant growth inhibition, hits give high values
# In short: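 DNA-repair-defective yeast; compound treatment; growth inhibition scored against vehicle.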
# [12] = NCI Yeast Anticancer Drug Screen. Data for the wt1 strain (AID 149);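 note: 0% = growth of vehicle-treated wt1 cultures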; conditions: S. cerevisiae wt1 strain (SPY 50644) growth inhibition, hits give high values
# In short: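 Growth inhibition read against vehicle controls after compound exposure of the wt1 yeast strain.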
# [13] = NCI Yeast Anticancer Drug Screen. Data for the mgt1 strain (AID 153); conditions: S. cerevisiae mgt1 mutant growth inhibition, hits give high values
# In short: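 Compounds were applied to mgt1 mutant yeast, and growth was then compared against vehicle-treated control cultures to give percent inhibition.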
# [14] = NCI Yeast Anticancer Drug Screen. Data for the bub3 strain (AID 167); conditions: S. cerevisiae bub3 mutant strain, hits give high values
# In short: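 Readout: yeast growth inhibition, expressed relative to vehicle-only wells. The test organism is a mutant strain from a panel with lesions in DNA repair or checkpoint genes.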
# [15] = NCI Yeast Anticancer Drug Screen. Data for the wt2 strain (AID 169);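 note: 0% = growth of vehicle-treated yeast cultures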; conditions: S. cerevisiae wt2 strain growth inhibition, hits give high values
# In short: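 Growth of compound-treated yeast is measured and expressed as inhibition relative to vehicle-only controls.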
# [16] = NCI Yeast Anticancer Drug Screen. Data for the mlh1 strain (AID 171);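 note: 0% = growth of vehicle-treated control cultures of the same strain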; conditions: S. cerevisiae mlh1 strain growth inhibition, hits give high values
# In short: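 Test agents were incubated with yeast bearing a defined DNA damage repair or cell cycle control alteration; values are growth inhibition normalised to vehicle-treated cultures.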
# [17] = at 5.0 µM (retest, dose inferred, filed as 0.5)
# [18] = at 50.0 µM (retest, dose inferred, filed as 5.0)
structure (smiles),measurement,setting,value
C=Cc1cnc([N+](=O)[O-])n1C,growth inhibition,[1]; at 1.2 µM,2%
same,growth inhibition,[1]; at 3.7 µM,35%
same,growth inhibition,[1]; at 11.0 µM,65%
same,growth inhibition,[1]; at 33.0 µM,85% (active)
same,growth inhibition,[1]; at 100.0 µM,95% (active)
same,growth inhibition,[2]; at 1.2 µM,-1%
same,growth inhibition,[2]; at 3.7 µM,15%
same,growth inhibition,[2]; at 11.0 µM,41%
same,growth inhibition,[2]; at 33.0 µM,82% (active)
same,growth inhibition,[2]; at 100.0 µM,91% (active)
same,growth inhibition,[3]; at 1.2 µM,3%
same,growth inhibition,[3]; at 3.7 µM,17%
same,growth inhibition,[3]; [17],23%
same,growth inhibition,[3]; at 11.0 µM,52%
same,growth inhibition,[3]; at 33.0 µM,86% (active)
same,growth inhibition,[3]; [18],87% (active)
same,growth inhibition,[3]; at 50.0 µM,78.5% (active)
same,growth inhibition,[3]; at 100.0 µM,94% (active)
same,growth inhibition,[4]; at 1.2 µM,11%
same,growth inhibition,[4]; at 3.7 µM,3%
same,growth inhibition,[4]; [17],0%
same,growth inhibition,[4]; at 11.0 µM,26%
same,growth inhibition,[4]; at 33.0 µM,87% (active)
same,growth inhibition,[4]; [18],94% (active)
same,growth inhibition,[4]; at 50.0 µM,85.7% (active)
same,growth inhibition,[4]; at 100.0 µM,95% (active)
same,growth inhibition,[5]; at 1.2 µM,-1%
same,growth inhibition,[5]; at 3.7 µM,25%
same,growth inhibition,[5]; at 11.0 µM,76% (active)
same,growth inhibition,[5]; at 33.0 µM,96% (active)
same,growth inhibition,[5]; at 100.0 µM,98% (active)
same,growth inhibition,[6]; [17],61%
same,growth inhibition,[6]; [18],95% (active)
same,growth inhibition,[6]; at 50.0 µM,83.1% (active)
same,growth inhibition,[7]; at 1.2 µM,-14%
same,growth inhibition,[7]; at 3.7 µM,8%
same,growth inhibition,[7]; at 11.0 µM,14%
same,growth inhibition,[7]; at 33.0 µM,33%
same,growth inhibition,[7]; at 100.0 µM,86% (active)
same,growth inhibition,[8]; [17],39%
same,growth inhibition,[8]; [18],93% (active)
same,growth inhibition,[8]; at 50.0 µM,90.2% (active)
same,growth inhibition,[9]; at 1.2 µM,22%
same,growth inhibition,[9]; at 3.7 µM,51%
same,growth inhibition,[9]; at 11.0 µM,69%
same,growth inhibition,[9]; at 33.0 µM,85% (active)
same,growth inhibition,[9]; at 100.0 µM,92% (active)
same,growth inhibition,[10]; [17],79% (active)
same,growth inhibition,[10]; [18],90% (active)
same,growth inhibition,[10]; at 50.0 µM,90.2% (active)
same,growth inhibition,[11]; at 1.2 µM,85% (active)
same,growth inhibition,[11]; at 3.7 µM,92% (active)
same,growth inhibition,[11]; at 11.0 µM,94% (active)
same,growth inhibition,[11]; at 33.0 µM,94% (active)
same,growth inhibition,[11]; at 100.0 µM,94% (active)
NC(N)=NCCCS(=O)(=O)Nc1ccc(Nc2c3ccccc3nc3cc([N+](=O)[O-])ccc23)cc1,growth inhibition,[12]; at 1.2 µM,-20%
same,growth inhibition,[12]; at 3.7 µM,-18%
same,growth inhibition,[12]; at 11.0 µM,-26%
same,growth inhibition,[12]; at 33.0 µM,-15%
same,growth inhibition,[12]; at 100.0 µM,42%
same,growth inhibition,[2]; at 1.2 µM,-21%
same,growth inhibition,[2]; at 3.7 µM,-11%
same,growth inhibition,[2]; at 11.0 µM,17%
same,growth inhibition,[2]; at 33.0 µM,44%
same,growth inhibition,[2]; at 100.0 µM,68%
same,growth inhibition,[13]; at 1.2 µM,-24%
same,growth inhibition,[13]; at 3.7 µM,-29%
same,growth inhibition,[13]; at 11.0 µM,-10%
same,growth inhibition,[13]; at 33.0 µM,18%
same,growth inhibition,[13]; at 100.0 µM,65%
same,growth inhibition,[3]; at 1.2 µM,-4%
same,growth inhibition,[3]; at 3.7 µM,-4%
same,growth inhibition,[3]; [17],23%
same,growth inhibition,[3]; at 11.0 µM,44%
same,growth inhibition,[3]; at 33.0 µM,83% (active)
same,growth inhibition,[3]; [18],88% (active)
same,growth inhibition,[3]; at 50.0 µM,72.9% (active)
same,growth inhibition,[3]; at 100.0 µM,89% (active)
same,growth inhibition,[4]; at 1.2 µM,-37%
same,growth inhibition,[4]; at 3.7 µM,-32%
same,growth inhibition,[4]; [17],-22%
same,growth inhibition,[4]; at 11.0 µM,-26%
same,growth inhibition,[4]; at 33.0 µM,11%
same,growth inhibition,[4]; [18],74% (active)
same,growth inhibition,[4]; at 50.0 µM,60%
same,growth inhibition,[4]; at 100.0 µM,70% (active)
same,growth inhibition,[5]; at 1.2 µM,-10%
same,growth inhibition,[5]; at 3.7 µM,-1%
same,growth inhibition,[5]; at 11.0 µM,-1%
same,growth inhibition,[5]; at 33.0 µM,31%
same,growth inhibition,[5]; at 100.0 µM,81% (active)
same,growth inhibition,[6]; [17],20%
same,growth inhibition,[6]; [18],83% (active)
same,growth inhibition,[6]; at 50.0 µM,63.1%
same,growth inhibition,[8]; [17],-18%
same,growth inhibition,[8]; [18],66%
same,growth inhibition,[8]; at 50.0 µM,47.4%
same,growth inhibition,[14]; at 1.2 µM,0%
same,growth inhibition,[14]; at 3.7 µM,0%
same,growth inhibition,[14]; [17],11%
same,growth inhibition,[14]; at 11.0 µM,-10%
same,growth inhibition,[14]; at 33.0 µM,3%
same,growth inhibition,[14]; [18],70% (active)
same,growth inhibition,[14]; at 50.0 µM,57.8%
same,growth inhibition,[14]; at 100.0 µM,74% (active)
same,growth inhibition,[15]; at 1.2 µM,-49%
same,growth inhibition,[15]; at 3.7 µM,-58%
same,growth inhibition,[15]; at 11.0 µM,-77%
same,growth inhibition,[15]; at 33.0 µM,23%
same,growth inhibition,[15]; at 100.0 µM,50%
same,growth inhibition,[16]; at 1.2 µM,-20%
same,growth inhibition,[16]; at 3.7 µM,-10%
same,growth inhibition,[16]; at 11.0 µM,3%
same,growth inhibition,[16]; at 33.0 µM,32%
same,growth inhibition,[16]; at 100.0 µM,81% (active)
same,growth inhibition,[9]; at 1.2 µM,29%
same,growth inhibition,[9]; at 3.7 µM,1%
same,growth inhibition,[9]; at 11.0 µM,-13%
same,growth inhibition,[9]; at 33.0 µM,23%
same,growth inhibition,[9]; at 100.0 µM,69%
same,growth inhibition,[10]; [17],-8%
same,growth inhibition,[10]; [18],83% (active)
same,growth inhibition,[11]; at 1.2 µM,-28%
same,growth inhibition,[11]; at 3.7 µM,-39%
same,growth inhibition,[11]; at 11.0 µM,-41%
same,growth inhibition,[11]; at 33.0 µM,-13%
same,growth inhibition,[11]; at 100.0 µM,74% (active)
